This is a sample that favours compounds with a hit; in the whole collection about 3.2% have one here.
CHT block: inhibitors of human choline transporter CHT. 0.86% of 310,000 active. AID 488975. B-score at 10 µM. CHT-expressing cells, membrane potential dye, choline response; active compounds read low. Q9GZV3;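 active = B-score over 3 SD under the library average, and starting fluorescence ratio not unusually high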;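 note: choline stimulus applied at its EC90 after an EC20 pre-addition; B-score computed on integrated fluorescence ratio after choline addition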
Kir21 block: Kir2.1 (mouse) channel inhibition; 0.85% of 310,000 active; B-score at 10 µM; HEK293-Kir2.1, FluxOR thallium flux fluorescence; active compounds read low; AID 1672; P35561;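 active = fluorescence ratio B-score at or below minus 3 SD of library scores, with starting-brightness B-score within 2 SD, cut at about -4.2 in these data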;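 note: channel flux triggered by added potassium and thallium sulfate stimulus; B-score of peak minus minimum fluorescence over baseline after thallium stimulus; more negative B-score means stronger Kir2.1 block with less thallium influx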
TMEM16A act: activates or potentiates the mouse TMEM16A chloride channel | HEK293 TMEM16A/YFP-H148Q/I152L, iodide quench fluorescence; active compounds read low | B-score at 10 µM | 0.3% of 340,000 active | AID 623877;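 active = fluorescence-ratio B-score plate-corrected deviation score at least 3 library SD below zero, with starting fluorescence score within 5 deviations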;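 note: channel opened by trigger with iodide after compound preincubation; score built on the fluorescence ratio of max minus min over baseline; more negative score means more quench and so TMEM16A activation or potentiation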
Rce1 inh: inhibitors of yeast Ras-converting enzyme | Q03530 | yeast membranes, quenched prenylated peptide cleavage fluorescence | calls only | 0.27% of 290,000 active | AID 2563;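 active = fall in fluorescence gain of 50% or more versus controls, with final raw signal at or below 3038400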;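 note: plate controls were neutral control wells for no effect and wells lacking membranes for full effect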
Target sequence (Q03530 whole entry, looked up): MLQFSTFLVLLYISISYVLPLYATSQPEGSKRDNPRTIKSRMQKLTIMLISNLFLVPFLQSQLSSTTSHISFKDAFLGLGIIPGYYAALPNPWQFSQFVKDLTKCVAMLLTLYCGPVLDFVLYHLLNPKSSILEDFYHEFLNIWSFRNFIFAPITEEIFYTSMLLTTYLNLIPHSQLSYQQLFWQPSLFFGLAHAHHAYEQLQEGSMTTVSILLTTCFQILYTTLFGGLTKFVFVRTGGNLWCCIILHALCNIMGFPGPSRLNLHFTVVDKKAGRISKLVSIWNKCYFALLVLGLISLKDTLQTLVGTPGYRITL
ANO1 block: mouse TMEM16A channel inhibition, primary screen | Q8BHY3 | normalized B-score (activity score, 25-100; higher = stronger inhibition) at 10 µM | 1.2% of 310,000 active | HEK293 TMEM16A/YFP iodide influx fluorescence, ionomycin;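 active = ratio plate-corrected score three or more library SD toward inhibition, starting fluorescence score within five deviations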;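 note: score derived from kinetic fluorescence span divided by baseline fluorescence per well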
CHT PAM: allosterically activates the human high affinity choline transporter; B-score at 10 µM; AID 488977; 0.49% of 310,000 active; Q9GZV3; CHT-expressing cells, membrane potential dye, choline EC20; active compounds read high; LV-AA mutant CHT in HEK293 cells;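 active = initial fluorescence not abnormally high and integrated response B-score, plate-corrected, over 3 SD above library mean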
Numbers without * were called inactive; i = inactive; . = not tested or not shown; + = active, no number.

SMILES | CHT block | Kir21 block | TMEM16A act | Rce1 inh | ANO1 block | CHT PAM
Nc1ccccc1C(=O)OCC(=O)N1CCc2ccccc21 | . | 0.07 | i | i | . | .
CN1C(=O)COc2c(C(=O)NC3CN4CCC3CC4)cc(Cl)cc21 (stereo not given) | i | 0.01 | . | i | i | 8.95*
O=[N+]([O-])c1ccc(N2CCNCC2)cc1NC1CC1 | i | -1.06 | . | i | i | 6.38*
N#CSCC(=O)N1c2ccccc2CCc2ccccc21 | i | -6.8* | i | i | i | i
CCCCCc1nc2ccccc2c(=O)n1-c1ccccc1[N+](=O)[O-] | i | -0.55 | i | i | i | i
O=[N+]([O-])c1[nH]cnc1Br | . | . | i | . | . | .
COc1c(O)cc2c(c1OC)-c1ccc(SC)c(=O)cc1C(NC(C)=O)CC2 (stereo not given) | . | . | i | . | . | .
CCOC(=O)c1cccc(-[n+]2c(-c3ccccc3)cc(-c3ccccc3)cc2-c2ccccc2)c1 | i | -10.9* | -5.64* | i | i | i
CCC1CN1P(=O)(N1CCCC1)N1CC1CC (stereo not given) | . | . | i | . | . | .
O=[N+]([O-])c1ccc(N2CCNCC2)cc1N1CCCCC1 | i | -3.82 | i | i | i | i
CCOC(=O)C1(c2ccccc2)CCN(CC(=O)c2ccc(NC(C)=O)cc2)CC1 | . | . | i | . | . | .
COc1ccc(CNCCc2c(C)[nH]c3ccc(OC(F)(F)F)cc23)c(OC)c1 | i | -6.88* | i | i | i | i
O=C(CCN1CC2CCC(CC2)C1)c1cccs1 | . | . | i | . | . | .
CCC1C(c2ccccc2)NC(c2ccccc2)CC1(O)c1ccc(F)cc1 (stereo not given) | i | -4.53* | i | i | i | i
O=P(Oc1ccccc1)(Oc1ccccc1)c1ccccc1 | i | -5.89* | i | . | i | i
CN(C)c1ccc(-[n+]2c(-c3ccccc3)cc(-c3ccccc3)cc2-c2ccccc2)cc1 | . | -15* | i | . | . | .
CCCC[N+]12CCC(CC1)C(C(=O)c1cccs1)C2 (stereo not given) | i | -4.89* | i | i | i | i
COc1ccc2nc3c(C)n(C)ccc-3c2c1 | . | . | i | . | . | .
c1ccc(-c2cc(-c3ccccc3)[n+](-c3ccccc3)c(-c3ccccc3)c2)cc1 | i | -6.36* | i | i | 25* | i
CC1CC(C)OP(=O)(OCCC#N)O1 (stereo not given) | . | . | i | . | . | .
COc1cc(/C=C/c2nc3ccccc3c(=O)n2-c2cccc(O)c2)ccc1O | i | -0.23 | -5.23* | i | i | i
CN1CC(C(=O)c2ccc(Cl)cc2)C(c2ccc(Cl)cc2Cl)C1 (stereo not given) | i | -4.97* | i | + | i | i
COc1cc2c(c(OC)c1OC)-c1ccc(O)cc1C(NC(C)=O)CC2 (stereo not given) | . | . | i | . | . | .
CCOC(=O)CC(SP1(=S)OCC2(CC=CCC2)CO1)C(=O)OCC (stereo not given) | . | . | i | . | . | .
CCNc1cc(N2CCNCC2)ccc1[N+](=O)[O-] | i | 0.18 | . | i | i | 7.29*
SMILES | CHT block | Kir21 block | TMEM16A act | Rce1 inh | ANO1 block | CHT PAM
CCCCCc1nc2c(c(=O)c3ccccc3n2C)c(=O)n1C1CCCCCC1 | i | 0.58 | -11.1* | i | i | i
CC(C)(C)c1cc(C=C(C#N)C#N)cc(C(C)(C)C)c1O | i | . | i | . | 100* | i
COc1cc2c(c(OC)c1OC)-c1ccc(O)cc1[C@@H](NC(C)=O)CC2 | i | -0.46 | i | i | i | 7.96*
CCC1C(c2cc(OC)c(OC)c(OC)c2)c2cc3c(cc2OC1N1CCCC1)OCO3 (stereo not given) | . | . | i | . | . | .
Cc1ccc(-c2cc(-c3ccc(C)cc3)[n+](C)o2)cc1 | i | 2.32 | i | i | i | i
O=[N+]([O-])c1cc(Cl)c(O)c(-[n+]2c(-c3ccccc3)cc(-c3ccccc3)cc2-c2ccccc2)c1 | i | 0.48 | i | i | i | i
Cc1ccc(-c2cc(-c3ccccc3)cc(-c3ccccc3)[n+]2-c2ccccc2)cc1 | i | -9.68* | i | + | 100* | i
CC1CN1P(=O)(Oc1ccccc1)N1CC1C (stereo not given) | . | . | i | . | . | .

Assay outcomes deposited in PubChem BioAssay by several laboratories.
